From paper PMC4552634, “A New Set of Chemical Starting Points with Plasmodium falciparum Transmission-Blocking Potential for Antimalarial Drug Discovery” (PLoS ONE, 2015)
Among all 13,000 compounds or so, about 3,200 (25%) showed an effect of 50% or more. The list shows a part of the results.

What follows are compounds tested on P. falciparum stage V gametocytes. Conditions: 48 h, 5 µM; inhibitor.
Set-up: BacTiter-Glo ATP luminescence viability of purified stage V gametocytes in 384-well plates, per cent inhibition versus DMSO

Row | SMILES | % Inhibition [%]
1 | COc1cc2nc(N3CCC(CNC(=O)c4cc5ccccc5s4)CC3)nc(N)c2cc1OC [TCMDC-138189] | 0.3187
2 | O=C(Nc1cccc(C(F)(F)F)c1)NC1CCN(c2ccnc3ccccc23)C1 (stereo not drawn) [TCMDC-133579] | -23.57
3 | Cc1[nH]c(C)c(-c2ccc(-c3ccc(F)cc3)cc2)c(=O)c1Br [TCMDC-137421] | 28.52
4 | CN1CCN(Cc2ccc(-c3ccc4c(Nc5ccc(F)cc5Cl)ccnc4c3)o2)CC1 [TCMDC-138452] | 13.09
5 | Cc1cc(-c2cc3nc4c(c(=O)n3[nH]2)CCCC4)c(C)o1 [TCMDC-125325] | 32.39
6 | Cc1[nH]c(C)c(-c2ccc(OCc3ccc(F)cc3)cc2)c(=O)c1Cl [TCMDC-132415] | 7.51
7 | CC(C)(C)[C@@H](Nc1ccc(C#N)c2ccccc12)C(=O)NC1(Cc2ccc(O)cc2)CCCC1 [TCMDC-136782] | 18.1
8 | Cc1cc(NC(=O)c2cc(S(=O)(=O)N3CCCCC3)ccc2C)no1 [TCMDC-124530] | 23.56
9 | CS(=O)(=O)CCNCc1nc(-c2ccc3c(=O)[nH]cnc3c2)cs1 [TCMDC-138539] | 107
10 | O=C(Nc1cccc(-c2nc3ccccc3[nH]2)c1)c1cccc(NC(=O)c2ccco2)c1 [TCMDC-125185] | 18.17
11 | N#Cc1ccccc1Sc1ccccc1C(=O)Nc1ccc2ccccc2n1 [TCMDC-125464] | 33.3
12 | NC(=O)c1ccc(NCC(=O)Nc2cccc(-c3cccc(-c4nc5ccc(C(F)(F)F)cc5[nH]4)c3)c2)cc1 [TCMDC-132164] | -17.45
13 | CCCCCCN1CCN(Cc2cccc(NC(=O)c3cc4ccccc4o3)c2)CC1 [TCMDC-134620] | -12.01
14 | COc1ccc(NC(=O)c2cc(-c3ccc(NC(C)=O)cc3)cnc2N)cc1 [TCMDC-135658] | 32
15 | O=C(NC1CC1)c1cnc(N2CCC(c3ccccc3)CC2)c(Cl)c1 [TCMDC-134605] | 18.88
16 | O=C(Nc1ccc(Cl)cc1)c1ccc(CN2CCCN(Cc3ccsc3)CC2)cc1 [TCMDC-136415] | 6.883
17 | CN(CCCCNC(=O)c1ccc(-c2ccccc2)cc1)C1CCc2c(O)cccc2C1 (stereo not drawn) [TCMDC-139005] | -43.63
18 | O=C1C(c2ccccc2)=C(Nc2ccc(Cl)cc2)c2ccccc21 [TCMDC-125493] | 32.25
19 | COc1cccc(C23N=C(Nc4nc5ccccc5[nH]4)NC2(c2cccc(OC)c2)NC(Nc2nc4ccccc4[nH]2)=N3)c1 (stereo not drawn) [TCMDC-139087] | 19.76
20 | Cc1nccn1Cc1cc(C(C)(C)C)c(O)c(C(C)(C)C)c1 [TCMDC-131329] | -8.756
21 | CC(=O)c1sc2ccccc2c1O [TCMDC-125829] | 14.25
22 | COc1cc2c(cc1O)[C@@H]1[C@H](O)[C@@H](O)C=C3CCN(C2)[C@H]31 [TCMDC-132036] | 63.23
23 | CC(Cc1ccc(NC(=O)c2ccc(CC(C)NCc3ccc(Cl)cc3)cc2)cc1)NCCc1cccc(Cl)c1 (stereo not drawn) [TCMDC-139810] | 112.2

Row | SMILES | % Inhibition [%]
24 | O=C(Cc1ccsc1)NCC(c1ccccc1Cl)c1c[nH]c2ccccc12 (stereo not drawn) [TCMDC-125251] | 11.67
25 | Cc1cccc2nc(-c3ccc(-c4cccc(CN5CC(C)OC(C)C5)c4)s3)[nH]c12.O=C(O)C(F)(F)F (stereo not drawn) [TCMDC-133832] | -9.101
26 | NC(N)=NN=Cc1c[nH]c2ccc(-c3ccccc3)cc12 [TCMDC-138961] | -59.33
27 | O=C(/C=C/c1ccc(Cl)c(Cl)c1)NCCCCCN1CCC(NC(=O)Nc2ccc([N+](=O)[O-])cc2)CC1 [TCMDC-135719] | -1.594
28 | O=c1ccc(CNc2nc(NCCc3ccccc3)nc3ccc(Cl)cc23)c[nH]1 [TCMDC-136489] | 35.37
29 | O=C(NCc1ccccc1[S+]([O-])c1ccccc1CO)C(F)(F)F (stereo not drawn) [TCMDC-137886] | 0.169
30 | N#Cc1ccc(CN2CCC(Oc3ccc(NC(=O)c4ccsc4)cc3Cl)C2)cc1 (stereo not drawn) [TCMDC-133961] | 27.45
31 | NC(N)=Nc1nccc(NCc2ccccc2)n1 [TCMDC-141971] | 14.91
32 | CC(C)C1=C[C@H]2C[C@]3(C4OCCO4)[C@@H]4CC[C@@H](C)[C@H]4C[C@@]2(C(=O)OCC2COCO2)[C@]13C(=O)OC(c1ccccc1)c1ccccc1 (stereo partly drawn) [TCMDC-131949] | -14.13
33 | COc1ccc(CCNc2nc(N)c3cc(OC)c(OC)cc3n2)cc1.Cl [TCMDC-131888] | 1.23
34 | Cn1c(NC(=O)C2CCC(CNC(=O)c3ccc(O)c(-c4cccc([N+](=O)[O-])c4)c3)CC2)nc2ccccc21 (stereo not drawn) [TCMDC-140883] | 1.197
35 | COc1ccc(NC(=O)/C=C/c2ccccc2Cl)cc1OCCN1CCC(O)(c2ccc(Cl)c(C(F)(F)F)c2)CC1 [TCMDC-140918] | -10.77
36 | O=C(Nc1ccc(-c2nc3ccccc3[nH]2)cc1)C1CCN(Cc2ccc(F)cc2)CC1 [TCMDC-124680] | 4.478
37 | COc1cc(Cc2cnc(NCCN3CCNCC3)nc2N)ccc1OCc1ccc(C(F)(F)F)cc1 [TCMDC-138704] | 48.16
38 | CCN(CC)CCCN(Cc1ccc(-c2ccc(C(F)(F)F)cc2)cc1)C(=O)Cn1c(SCc2cccc(F)c2F)cc(=O)c2ccccc21 [TCMDC-141175] | 139.9
39 | O=C(c1cc(-c2ccco2)[nH]n1)N1CCN(S(=O)(=O)c2ccc(Cl)cc2)CC1 [TCMDC-124698] | 58.01
40 | CC(CNCc1cn(Cc2cc(Br)cc(Br)c2)c2ccccc12)CNc1cc(=O)c2ccccc2[nH]1 (stereo not drawn) [TCMDC-140681] | 91.88
41 | CCC1N=C(N)N=C(N)N1OCCCOc1c(Cl)cc(Cl)cc1Cl (stereo not drawn) [TCMDC-131697] | 23.8
42 | C=C[C@H]1CN2CC[C@H]1C[C@H]2[C@H](O)c1cc(-c2ccc(Cl)cc2)nc2ccc(OC)cc12 [TCMDC-139009] | 109.5
43 | O=C(Nc1cccc(-c2nc3ccccc3s2)c1)c1ccccc1[N+](=O)[O-] [TCMDC-125736] | -19.42
44 | CC(C)(C)c1ccc(NC(=O)c2ccc(CN3CCCN(Cc4cccc(C#N)c4)CC3)cc2)cc1 [TCMDC-136430] | 8.252
45 | O=S(=O)(Nc1cccc(CCN2CCC(N3CCCCC3)CC2)c1)c1ccc(Oc2ccccc2)cc1 [TCMDC-134072] | 70.07
46 | CN1CCC[C@H]1COc1ccc(CN2CC[C@H](NC(=O)c3ccc(Cl)c(Cl)c3)C2)cc1Cl [TCMDC-140275] | -2.162

Row | SMILES | % Inhibition [%]
47 | CCn1c(-c2nonc2N)nc2c(C#CC(C)(C)O)ncc(OCCNCCc3ccc(OC)cc3)c21 [TCMDC-136364] | 100.7
48 | CCOc1cc(CC)ccc1C1CCN(CCCCNC(=O)c2ccc(NC(=O)c3ccc(C#N)cc3)cc2)CC1 [TCMDC-138662] | 87.14
49 | CN(C)Cc1ccc(-c2cc3c(-c4ccc(CN(C)C)cc4)ccnc3[nH]2)cc1 [TCMDC-132409] | 78.19
50 | CN(C)c1c(CNCCCCCCNCc2ccc3ccccc3c2N(C)C)ccc2ccccc12 [TCMDC-137834] | 115.6
51 | CCN(CC)c1ccc(C=CC(=O)NCCN2CCC(N(C)C3CCCCC3C)CC2)cc1 (stereo not drawn) [TCMDC-124445] | -34.59
52 | COc1cccc(C(=O)Nc2sc3c(c2C(N)=O)CCCC3)c1OC [TCMDC-123542] | -31.1
53 | CO/C(=C\C=C\c1cc2cc(Cl)c(Cl)cc2[nH]1)C(=O)NCCCN1CCN(C2CCCCC2)CC1 [TCMDC-139296] | -42.38
54 | CCc1cn2c3c(cc(C(=O)N[C@@H](Cc4ccccc4)[C@H](O)CNCC(C)C)cc13)N(C)S(=O)(=O)CC2 [TCMDC-135804] | 36.82
55 | Clc1ccc2c(NCCc3ccccc3)ccnc2c1 [TCMDC-138551] | -1.928
56 | OC(CNc1ccnc(Nc2cccc(Cl)c2)n1)c1ccccc1C(F)(F)F (stereo not drawn) [TCMDC-136578] | -37.8
57 | Cc1cc(NCCc2ccccc2)nc(/N=C(\N)Nc2cccc([N+](=O)[O-])c2)n1 [TCMDC-138371] | 3.581
58 | CN(C)c1ccc(-c2csc(C(=O)NCC3CCN(CC4CCCCC4)C3)c2)cc1.O=C(O)C(F)(F)F (stereo not drawn) [TCMDC-134424] | 97.4
59 | c1ccc(CCNCc2ccc(-c3ccc(CNCc4ccc5c(c4)OCO5)cc3)nc2)cc1 [TCMDC-141648] | 21
60 | COc1ccc2nccc(N3CCC(NCCNCc4ccc5c(n4)NC(=O)CS5)C3)c2n1 (stereo not drawn) [TCMDC-134649] | 67.81
61 | CCCC(=O)NC(c1ccc(C(C)C)cc1)c1ccc2cccnc2c1O (stereo not drawn) [TCMDC-123884] | 62.61
62 | CCOC(=O)c1[nH]c2cc(Cl)cc(Cl)c2c1/C=C/C(=O)Nc1ccc(-c2cnc(NC(C)=O)[nH]2)cc1 [TCMDC-137161] | -8.366
63 | Fc1ccc2ncc(Cl)c(CCN3CCC(NCc4cc5c(cn4)OCCO5)CC3)c2c1 [TCMDC-133446] | 74.26
64 | COc1cccc(CNC(=O)c2cnc(N3CCN(c4ccncc4)CC3)c(Cl)c2)c1 [TCMDC-134628] | 35.94
65 | COc1ccc(Cl)cc1N1CCN(CCCNC(=O)c2ccc(-c3nc4cc(Cl)c(C)cc4[nH]3)s2)CC1 [TCMDC-140032] | 3.429
66 | O=C(NC1CCN(Cc2ccc(F)cc2)CC1)c1ccc(-c2cccc(C(F)(F)F)c2)s1 [TCMDC-134358] | -14.39
67 | Cc1[nH]c(C)c(-c2ccc(Oc3ccc(Cl)c(Cl)c3)cc2)c(=O)c1Cl [TCMDC-137396] | 73.66
68 | COc1ccc2nccc([C@@H](O)CN3CCC(NC(=O)/C(=C/c4ccccc4)c4ccc(-c5ccccc5)cc4)CC3)c2c1 [TCMDC-141115] | 0.831
69 | O=C(CSc1nc2ccccc2c(=O)n1CC1CCCO1)Nc1cc(C(F)(F)F)ccc1Cl (stereo not drawn) [TCMDC-123732] | -97.98
